Source: PubChem BioAssay AID430 (Sanford-Burnham Center for Chemical Genomics, 2006)
Out of some 63,000 compounds screened, about 1,100 (1.7%) were called active. Rule as the data show it: active = cytotoxicity above about 50%; inactive = the rest. Shown is part of a subset that was picked to be rich in actives. Entries with a potency or affinity are not part of this list.

test: cytotoxicity in HPDE-C7 cells, cell-based, fluorescence, HTS (AID 430); conditions: HPDE-C7 pancreatic duct cells viability, at 10 µM, hits give high values;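 also: cells exposed to compound for 48 hours before viability readout; 0% = vehicle and 100% = reference cytotoxic drug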

SMILES	cytotoxicity
O=C(COc1ccccc1)Nc1nc2ccccc2[nH]1	-9.3% (inactive)
COc1cc2cc3c(N)c(C(=O)NCc4ccco4)sc3nc2cc1OC	31.5% (inactive)
CCOc1cc(Br)c(C(=O)O)cc1OCC	-2.5% (inactive)
CCOC(=O)C1(C)NC(c2ccc(N(C)C)cc2)C2C(=O)N(CC)C(=O)C21 (configuration not stated)	-12.4% (inactive)
Cn1nc(-c2ccc(Cl)cc2)c2cc(C(=O)NCCCN3CCOCC3)sc21	8.3% (inactive)
COC(=O)C1C(c2ccccc2)C(C(=O)N2CCOCC2)C1c1ccccc1 (configuration not stated)	-2.2% (inactive)
CCCCOCCCNC(=O)Cc1cccs1	-16.7% (inactive)
COc1cc(Cl)c(S(=O)(=O)n2cnc(C)c2)cc1Cl	-0.2% (inactive)
O=C(NCc1ccc2c(c1)OCO2)c1ccc2c(=O)n(C3CCCC3)c(=O)[nH]c2c1	2.7% (inactive)
N#Cc1cc2c(nc1SCC(=O)Nc1sc3c(c1C#N)CCC3)CCCCC2	23.2% (inactive)
C=CCn1cnc2c(c1=O)c1nc3ccccc3nc1n2/N=C/c1cccc(OC)c1	48.5% (inactive)
O=C(Nc1nc(-c2cccs2)cs1)c1ccc(S(=O)(=O)N2CCCC2)cc1	6.2% (inactive)
CC(C)Cc1nc(N2CCOCC2)c(C#N)c2c1CCC2	74.1% (active)
CC(C)(C)c1[nH]nc2c1C(c1cccnc1)C(C#N)=C(N)O2 (configuration not stated)	-9.6% (inactive)
Cc1ccc2[nH]c(=O)c(CN(Cc3nnnn3Cc3ccccc3)C3CCCC3)cc2c1	-16.4% (inactive)
CCCCOc1ccccc1NC(=O)Cn1c(-c2nonc2N)nc2ccccc21	55.1% (active)
Cc1cc(NC(=O)c2cc(-c3cccnc3)nc3c(C)c(C)ccc23)no1	22.3% (inactive)
N#Cc1ccsc1NC(=O)CSc1ncn[nH]1	-0.1% (inactive)
Nc1nonc1-c1nc2ccccc2n1Cc1ccccc1	-38.3% (inactive)
C=CCn1c(SCCC(=O)O)nc2c1c(=O)n(C)c(=O)n2C	-15.6% (inactive)
O=C(Oc1ccc2c(c1)OCO2)c1cccs1	-3.4% (inactive)

SMILES	cytotoxicity
CCOc1ccccc1N1CC(O)=C(c2nc3ccccc3s2)C1=N	65.2% (active)
CC(=O)c1c(C)cc(C)c(CSc2nc(C)cc(=O)[nH]2)c1C	51.3% (active)
O=C(CN1CCN(c2ccccc2)CC1)Nc1nnc(-c2ccccc2)s1	7.8% (inactive)
CCOC(=O)c1sc(NC(=O)c2cccs2)cc1C	-16.1% (inactive)
O=C(COc1ccccc1)N1CCN(c2ncnc3c2cnn3-c2ccccc2)CC1	-0.4% (inactive)
CCOC(=O)Cc1nnc2c(Nc3ccccc3F)nc3nonc3n12	61.6% (active)
CC1(C)C2CC=C(/C=N/n3cnnc3)C1C2 (configuration not stated)	-4.1% (inactive)
Cc1c(C(=O)OCC2CCCO2)[nH]c2c1C(=O)CC(c1ccc(N(C)C)cc1)C2 (configuration not stated)	-4.3% (inactive)
COC(=O)c1ccc(Cl)c(NS(=O)(=O)c2ccc3c(c2)OCCO3)c1	55.7% (active)
COc1ccc(OC)c(-c2cc(C(=O)NCCCn3ccnc3)no2)c1	32.2% (inactive)
O=C(CN1CCCCC1)Nc1ccccc1NC(=O)CN1CCCCC1	-13.4% (inactive)
COc1cc2nc(SCC(=O)NCCc3ccccc3)n(Cc3ccco3)c(=O)c2cc1OC	-3.3% (inactive)
CCOC(=O)C1=C(C)OC(N)=C(C#N)C1c1ccc(OC)c(C)c1OC (configuration not stated)	-1.3% (inactive)
COC(=O)c1ccc(NC(=O)c2ccccc2NS(C)(=O)=O)cc1	10.7% (inactive)
Cc1ccccc1-c1noc(-c2ccc(O)cc2)n1	52.8% (active)
CC(=O)Nc1ccc(S(=O)(=O)NCC(C)NS(=O)(=O)c2ccc(NC(C)=O)cc2)cc1 (configuration not stated)	-20% (inactive)
COc1ccc(OC)c(S(=O)(=O)n2nnc3ccccc32)c1	-7% (inactive)
CCOc1ccc(OCc2ccc(C(=O)NCc3ccncc3)o2)cc1	-3% (inactive)
O=c1[nH]c2ccccc2n1CCCN1CCN(C(c2ccccc2)c2ccccc2)CC1	-7.2% (inactive)
Cn1c(=O)cc(OCC(=O)N2CCCc3ccccc32)c2ccccc21	-9.1% (inactive)
Cn1c(N)c(C(=O)COC(=O)C2(c3ccccc3F)CCCC2)c(=O)n(C)c1=O	-7% (inactive)

SMILES	cytotoxicity
N#CC(C(=O)NCc1ccccc1)c1nc2ccccc2nc1N1CCCC1 (configuration not stated)	-2% (inactive)
CCOC(=O)c1c(C)c(C(=O)Nc2ccc3c(c2)OCCO3)c(C)n1CC	17.2% (inactive)
CC(C)OC(=O)c1c(NC(=O)c2cccs2)sc2c1CCCC2	9.8% (inactive)
COc1ccc(S(=O)(=O)N(C)CC(=O)O)c2ccccc12	1.2% (inactive)
CC1C(=O)CCC1(C(=O)O)c1ccccc1 (configuration not stated)	9.4% (inactive)
O=C(CC(O)(c1ccccc1)C(F)(F)C(F)F)c1cccs1 (configuration not stated)	2.3% (inactive)
Cn1cccc1Cc1nnc(SCC(=O)NCC2CCCO2)n1-c1ccc(F)cc1 (configuration not stated)	0.9% (inactive)
COc1cccc(CNc2nc3ccccc3n2CCN2CCCCC2)c1	11.1% (inactive)
Cc1noc(C)c1COC(=O)c1ccc2c(c1)OCO2	-8.9% (inactive)
COC(=O)CSC1=C(C#N)C(c2ccc(F)cc2)CC(=O)N1 (configuration not stated)	10.1% (inactive)
COc1cc(NC(=O)c2c(F)c(F)c(F)c(F)c2F)c(OC)cc1Cl	55.4% (active)
O=c1[nH]c2ccc(Cl)cc2c(-c2ccccc2)c1N1CCOCC1	0.9% (inactive)
Cc1c(C(=O)OC(C)C)[nH]c2c1C(=O)CC(C)(C)C2	-0.2% (inactive)
Cc1cc(C(=O)CSc2nnc(NCc3ccccc3)s2)c(C)n1C	58% (active)
Oc1c(CN2CCOCC2)cc(COCc2ccccc2)c2cccnc12	60.7% (active)
Cc1c(S(=O)(=O)N2CCN(c3cccc(C(F)(F)F)c3)CC2)c(=O)n(C)c(=O)n1C	5.2% (inactive)
CN(C)CCNc1ncnc2c1cnn2-c1ccc(Cl)cc1	19.4% (inactive)
O=S(=O)(Nc1ccc2c(c1)OCCO2)c1ccc2oc3ccccc3c2c1	83.9% (active)
CSc1nc2nc(C)cc(-c3ccccc3)n2n1	-10.4% (inactive)
COc1ccc(-c2oc(/N=C/N3CCOCC3)c(C#N)c2-c2ccc(OC)cc2)cc1	-7.7% (inactive)
